# Measurements: ChEMBL document CHEMBL3988442, “University of Dundee, Small-Polar-MMV Screening Library” (2021)
# In all, about 48,000 compounds went through this assay and about 13,000 (27%) showed an effect of 50% or more. This is one part of the list.
# Test system: Wolbachia pipientis
# Assay: Anti-Wolbachia Cell-Based Screen
# Assay type: functional
# Design: scale not given: in the data most compounds retested in dose-response had high values
# Conditions: 5 µM
row,Compound,Percent Effect [%]
1,C[S+]([O-])c1nncn1CC(=O)c1ccc2c(c1)CCO2 (stereo not drawn),-1.094
2,O=C(CC1CCCC1)N1CCC(c2nnc(-c3ccccn3)o2)CC1,116.1
3,CS(=O)(=O)c1ccc(NC(=O)CSc2ccc3c(c2)CCC3)cc1,1.625
4,CC(C)c1nnc2n1CCN(C(=O)c1cccc(C(F)(F)F)c1)C2,-7.984
5,O=C(N[C@@H]1CN(c2ncccn2)C[C@@H]2CCCO[C@@H]21)c1cccnc1.O=C(O)C(F)(F)F.O=C(O)C(F)(F)F,-5.975
6,O=C(N[C@@H]1CC[C@@H](n2ccnc2)[C@@H]1O)c1cc2c(s1)CCC2,100.6
7,CCc1cnc(CN(C)C2CCN(CCc3cccs3)C2)o1 (stereo not drawn),3.074
8,CS(=O)(=O)Nc1cnn(Cc2cccc(Cl)c2)c1,81.71
9,O=C(NC1CC(=O)N(C2Cc3ccccc3C2)C1)c1cnccn1 (stereo not drawn),-14.57
10,CN1CCc2[nH]nc(C(=O)N3CCCC4(CC3)CNC(=O)O4)c2C1 (stereo not drawn),1.077
11,COCCn1/c(=N\C(=O)CN(C)S(C)(=O)=O)sc2cc(Cl)ccc21,-11.47
12,CCOc1ncnc2c1CCN(S(=O)(=O)C1CC1)CC2,10.58
13,CN(C)Cc1nc(C(C)(C)NC(=O)c2cccc3ccccc23)no1,-8.122
14,O=C(O)C(F)(F)F.O=C(O)C(F)(F)F.O=C(c1cnccn1)N1CCCC2(CCN(Cc3cccnc3)C2)C1 (stereo not drawn),-9.392
15,Cc1cnn(CC2CCCN2C(=O)c2csc(C3CC3)n2)c1 (stereo not drawn),86.35
16,CSCCC(C)NC(=O)CCN1C(=O)CCc2cc(F)ccc21 (stereo not drawn),2.729
17,NC(=O)CN(CC(N)=O)Cc1cccc(Oc2ccccc2)c1,-1.216
18,COCCc1noc(-c2ccc(-c3cc[nH]n3)nc2)n1,6.666
19,CCCC(CNc1cc(C(C)C)nc2ccnn12)N(C)C (stereo not drawn),-7.916
20,O=C(CC1CCCO1)NCCc1ccccc1Br (stereo not drawn),-5.645
21,O=C(O)C(F)(F)F.O=C(O)C(F)(F)F.c1cncc(-c2ccc3c(c2)CCC32CCN(Cc3nccs3)CC2)c1,11.05
22,Cc1c(NC(=O)CN2CCC(Oc3cnccn3)CC2)cnn1C,146
23,Cc1noc(C)c1-c1cccc(C2CCN(CC(=O)N(C)C)CC2)n1,159.5
24,CO[C@@H]1CCN(c2ncccn2)[C@H]1Cc1ccccc1,-5.923
25,Cc1ccc(N2CCc3ncnc(C4CC4)c3CC2)nn1,109.7
26,Cc1ccc2oc(C(=O)N3CCc4nnc(N(C)C)cc4C3)cc2n1,-8.128
27,Cc1nn(C)c2ncc(S(=O)(=O)N3CCCC(C(N)=O)C3)cc12 (stereo not drawn),-2.512
28,CS(=O)(=O)N1CCc2[nH]cnc2C12CCN(C(=O)c1cccnc1)CC2,-96.76
